PubChem BioAssay AID1159580 (chemical genetic matrix, 2015)
The campaign covered roughly 5,500 compounds. About 2,000 (36%) were called active. About 18% were inconclusive and are not listed. Cut-off read from the data, not from the text of the source: active = normalized growth mostly below about 0.91 (no sharp cut-off); inconclusive = no clear call, values can overlap the other calls; inactive = mostly above about 0.92. Some of the results follow.

Assay: chemical genetic growth profiling, strain panel (AID 1159580);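 note: tested at 20 µM; growth read once vehicle control cultures reached saturation at 30 °C; 1 = growth at the plate median or of vehicle wells; lower values mean less growth of the strain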
Settings: S. cerevisiae deletion strains, growth OD

Measured: normalized growth

CCN1CCC[C@H]1CNC(=O)c1c(OC)ccc(I)c1O
inactive: locus YAL040C, strain CLN3, stronger effect = lower value 1.01 | locus YCL061C, strain MRC1 (second series), stronger effect = lower value 1 | locus YDR150W, strain NUM1, stronger effect = lower value 0.986 | locus YDR363W, strain ESC2, stronger effect = lower value 1.01 | locus YER002W, strain NOP16, stronger effect = lower value 0.996 | locus YGR229C, strain SMI1, stronger effect = lower value 0.92 | locus YJR075W, strain HOC1, stronger effect = lower value 0.984 | locus YMR307W, strain GAS1, stronger effect = lower value 1 | locus YNL175C, strain NOP13, stronger effect = lower value 1 | locus YNL197C, strain WHI3, stronger effect = lower value 1.02 | locus YNL224C, strain SQS1, stronger effect = lower value 1.01 | locus YNL322C, strain KRE1, stronger effect = lower value 0.996 | locus YOR083W, strain WHI5 (second series), stronger effect = lower value 0.974 | locus YPL055C, strain LGE1, stronger effect = lower value 0.972 | locus YPL241C, strain CIN2, stronger effect = lower value 0.998
